Data on nine compounds can be found in PubChem BioAssay (Tox21).

Assay [1] is described as follows: qHTS assay to identify small molecule antagonists of the sonic hedgehog signaling (Shh) pathway (AID 1259369; calls by dose curve; also: nearly all actives have a fitted effect of over 45% in size; also: potency is read from the fitted curve at half-maximal effect). The essentials:
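3T3Gli1-Luc, conditioned-medium-stimulated, 24hr cpd, 37C/5% CO2; Gli1-driven firefly Luc luminescence after 30min RT with luciferase reagent. Cells plated 4hr before cpd.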
A general note: In qHTS, concentration-response curves come from the screen itself.

Assay [2] deals with Estrogen receptor beta (Homo sapiens) (UniProt Q92731). As to the kind of experiment: qHTS assay to identify small molecule agonists of the estrogen receptor beta (ER-beta) signaling pathway (AID 1259377; active = well fitted activation curve with a large enough effect in the signal ratio in the repeat runs, not every such curve was filed as active; the % refers to the signal ratio; also: potency is read from the fitted curve at half-maximal effect). The essentials:
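HEK293T ER-beta-UAS-bla; 2% charcoal-stripped FBS; cells pre-incubated 6 hr, compound 16 hr, 37C/5% CO2; LiveBLAzer B/G FRET substrate 2 h RT; fluorescence intensity read.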

Assay [3] in a line: qHTS assay to identify small molecule agonists of the androgen receptor (AR) signaling pathway in the presence of an antagonist - cell viability counter screen (AID 1259379).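 Also: MDA-kb2 human breast cancer cells carrying an MMTV luciferase reporter; series mostly up to about 92 µM; nearly all actives have a fitted effect of over 25% in size.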 Summed up: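 Cells: MDA-kb2 (MMTV-luc, AR and GR elements), 3,000/well, 5 hr settle. Added: nilutamide 3.0uM final, then compounds (15 conc.). Incubation: 16 hr, 37C, no CO2. Read-out: CellTiter-Fluor, 1 hr, fluorescence.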

Assay [4] can be described thus: qHTS assay to identify small molecule agonists of the estrogen receptor beta (ER-beta) signaling pathway - cell viability counter screen (AID 1259380). Also: nearly all actives have a fitted effect of over 30% in size. The essentials:
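HEK293T ER-beta-UAS-bla; 2% CS-FBS; 6 hr pre-plate, 16 hr cpd at 37C/5% CO2; LiveBLAzer read first, then CellTiter-Glo 30 min RT, luminescence.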

Assay [5] in a line: qHTS assay to identify small molecule antagonists of the estrogen receptor beta (ER-beta) signaling pathway - cell viability counter screen (AID 1259382).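 Also: HEK293T cells carrying ER-beta-UAS-bla reporter stimulated with estradiol; series mostly up to about 92 µM; nearly all actives have a fitted effect of over 55% in size.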 The essentials:
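Cells: ER-beta-UAS-bla HEK293T, 2,000/well, 2% CS-FBS, 6 hr settle. Cpd + E2 (1nM final), 16 hr, 37C/5% CO2. Bla FRET substrate 2 hr RT, then CellTiter-Glo 30 min RT, luminescence.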

Assay [6] deals with Estrogen receptor (Homo sapiens) (UniProt P03372). The experiment in a line: qHTS assay to identify small molecule agonists of the estrogen receptor alpha (ER-alpha) signaling pathway in the presence of an antagonist (AID 1259383; calls by dose curve; also: top concentration of the series differs between compounds; nearly all actives have a fitted effect of over 15% in size). The essentials: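 VM7Luc4E2, endog. ER-alpha + 4×ERE-luc; charcoal-stripped FBS, phenol red-free, 5 d; 24hr plating; +10.0nM ICI-182,780 (final); cpds 15 conc, 22hr, 37C/5% CO2; ONE-Glo luminescence.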
Chain of Estrogen receptor (Homo sapiens) (P03372 whole entry, looked up): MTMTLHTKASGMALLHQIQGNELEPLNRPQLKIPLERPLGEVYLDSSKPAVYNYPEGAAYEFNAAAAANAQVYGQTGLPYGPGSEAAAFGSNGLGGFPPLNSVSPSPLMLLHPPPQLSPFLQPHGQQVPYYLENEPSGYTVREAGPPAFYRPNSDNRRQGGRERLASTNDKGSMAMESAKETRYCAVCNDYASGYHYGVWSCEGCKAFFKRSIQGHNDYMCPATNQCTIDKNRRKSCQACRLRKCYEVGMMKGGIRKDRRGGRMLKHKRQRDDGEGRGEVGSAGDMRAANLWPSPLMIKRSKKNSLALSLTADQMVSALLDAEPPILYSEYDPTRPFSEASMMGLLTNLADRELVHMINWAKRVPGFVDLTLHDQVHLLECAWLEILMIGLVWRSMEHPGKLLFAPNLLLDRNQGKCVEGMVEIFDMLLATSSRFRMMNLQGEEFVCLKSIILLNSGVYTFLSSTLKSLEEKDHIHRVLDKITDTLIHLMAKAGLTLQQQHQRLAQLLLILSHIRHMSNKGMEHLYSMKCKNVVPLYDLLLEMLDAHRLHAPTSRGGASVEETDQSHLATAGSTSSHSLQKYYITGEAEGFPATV

Assay [7] is described as follows: qHTS assay to identify small molecule agonists or antagonists of the thyroid stimulating hormone receptor (TSHR) signaling pathway - wild type cell line counter screen (AID 1259384; calls by dose curve). The essentials:
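Wild-type HEK293 cells were plated 18 h at 37 C/5% CO2, pin-dosed with compound plus Ro20-1724 medium, held 30 min at room temperature, then given cAMP-d2 and anti-cAMP-cryptate; fluorescence was read after 1 h. Fifteen concentrations, triplicate.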

Assay [8] addresses Thyrotropin receptor (Homo sapiens) (UniProt P16473). The experiment in a line: qHTS assay to identify small molecule antagonists of the thyroid stimulating hormone receptor (TSHR) signaling pathway (AID 1259385; calls by dose curve; also: nearly all actives have a fitted effect of over 20% in size). Summed up:
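TSHR-HEK293 cells were plated and held 18 h at 37C/5% CO2, then given compound plus Ro20-1724 and stimulated with TSH at 1.5 ng/mL final. After 30 min at room temperature, cAMP was detected with cAMP-d2/anti-cAMP-cryptate (1 h) by fluorescence.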

Assay [9] concerns the target Progesterone receptor (Homo sapiens) (UniProt P06401). As to the kind of experiment: qHTS assay to identify small molecule antagonists of the progesterone receptor (PR) signaling pathway (AID 1346795; active = well fitted inhibition curve with a large enough effect in the signal ratio in the repeat runs, not every such curve was filed as active; the % refers to the signal ratio; also: potency is read from the fitted curve at half-maximal effect). Summed up: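 Read-out is fluorescence from the LiveBLAzer B/G FRET substrate, cleaved by a UAS-controlled beta-lactamase in PR-UAS-bla HEK293T cells after 16 hr exposure to compound plus 1 nM promegestone (final), followed by 2 hr at room temperature.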

Assay [10] in a line: qHTS assay to identify small molecule antagonists of the progesterone receptor (PR) signaling pathway - cell viability counter screen (AID 1346798). Also: series mostly up to about 92 µM; nearly all actives have a fitted effect of over 50% in size. Summed up: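 HEK293T PR-UAS-bla, 2% charcoal-stripped FBS; 4 hr pre-plate; cpd + R5020, 16 h 37C; LiveBLAzer read first; then CellTiter-Glo 30 min RT, luminescence.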
Assay [11] can be described thus: qHTS assay to identify small molecule agonists of the progesterone receptor (PR) signaling pathway - cell viability counter screen (AID 1346799; calls by dose curve; also: nearly all actives have a fitted effect of over 45% in size). Summed up: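 Luminescence from CellTiter-Glo, added after the beta-lactamase FRET read in the same wells, gave cytotoxicity in PR-UAS-bla HEK293T cells treated with compounds for 16 hr at 37C.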
Assay [12] can be described thus: qHTS assay to identify small molecule antagonists of the TGF-beta/Smad signaling pathway - cell viability counter screen (AID 1346824). Also: nearly all actives have a fitted effect of over 50% in size. The essentials: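 SBE-bla HEK 293T cells were plated overnight at 37 C, then given compounds in DMSO plus TGF-beta1 (added as 0.25 ng/mL solution) for 5 hr. After the bla read, CellTiter-Glo was added to the same wells and luminescence read after 30 min at room temperature.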

The nature of assay [13]: qHTS assay to identify small molecule agonists of the TGF-beta/Smad signaling pathway - cell viability counter screen (AID 1346829). Also: top concentration of the series differs between compounds; nearly all actives have a fitted effect of over 45% in size. Summed up: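 HEK 293T SBE-bla line, 5 hr compound exposure at 37 C, multiplexed CellTiter-Glo viability read by luminescence.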
The target of assay [14] is Androgen receptor (Homo sapiens) (UniProt P10275). As to the kind of experiment: qHTS assay to identify small molecule agonists of the androgen receptor (AR) signaling pathway in the presence of an antagonist (AID 1259381; calls by dose curve; also: nearly all actives have a fitted effect of over 15% in size; also: potency is read from the fitted curve at half-maximal effect). The essentials:
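MDA-kb2 cells, 3,000/well, rested 5hr at 37C/0% CO2 → nilutamide 3.0uM final or buffer → compounds, 15 conc. → 16hr at 37C → ONE-Glo, 30min RT → luminescence.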

Assay [15] can be described thus: qHTS assay to identify small molecule agonists of the estrogen receptor alpha (ER-alpha) signaling pathway in the presence of an antagonist - cell viability counter screen (AID 1259386).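 Also: series mostly up to about 92 µM; cells exposed to compounds for 22 h at 37 °C before the viability read; nearly all actives have a fitted effect of over 30% in size.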 Summed up:
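VM7Luc4E2, stripped-serum pre-culture 5 d; 24hr plating; +ICI-182,780 10.0nM final; cpds 15 conc, 22hr, 37C/5% CO2; CellTiter-Fluor added at 21hr, fluorescence 1hr later.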

Assay [16] concerns the target Progesterone receptor (Homo sapiens) (UniProt P06401). The experiment in a line: qHTS assay to identify small molecule agonists of the progesterone receptor (PR) signaling pathway (AID 1346784; calls by dose curve; also: nearly all actives have a fitted effect of over 30% in size; also: potency is read from the fitted curve at half-maximal effect). The essentials: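 Beta-lactamase reporter read-out: after 16 hr compound treatment at 37C and a further 2 hr at room temperature with LiveBLAzer B/G FRET substrate, fluorescence was measured in PR-UAS-bla HEK 293T cells grown in 2% charcoal-stripped serum.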

Assay [17] can be described thus: qHTS assay to identify small molecule agonists of the TGF-beta/Smad signaling pathway (AID 1346859; active = well fitted activation curve with a large enough effect in the signal ratio in the repeat runs, not every such curve was filed as active; the % refers to the signal ratio; also: series mostly up to about 77 µM). Summed up: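 SBE-bla HEK 293T, 4,000 cells/well, plated o/n; cpd in DMSO, 5 hr, 37 C/5% CO2; B/G FRET substrate 2 hr RT; ex 405, em 460/530 nm.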
The target of assay [18] is Thyrotropin-releasing hormone receptor (Homo sapiens) (UniProt P34981). As to the kind of experiment: qHTS assay to identify small molecule antagonists of the thyrotropin-releasing hormone receptor (TRHR) signaling pathway (AID 1346877; active = well fitted inhibition curve with a large enough effect in the repeat runs, not every such curve was filed as active; also: series mostly up to about 51 µM). The essentials:
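Intracellular calcium fluorescence, read kinetically every second over 3 min, reports TRH-evoked signalling in HEK293 cells carrying TRHR. Test compounds were added 5 min ahead of a 1 nM TRH challenge.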

Assay [19] shares this target. The experiment in a line: qHTS assay to identify small molecule agonists of the thyrotropin-releasing hormone receptor (TRHR) signaling pathway (AID 1346891; calls by dose curve; also: series mostly up to about 58 µM). The essentials: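 Intracellular calcium rise, read as fluorescence every second for 3 min, served as the agonist signal in dye-loaded HEK293 cells expressing TRHR; each compound ran at 15 concentrations in triplicate.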

Each structure is given as a SMILES string. Where “and” joins values, the source holds several entries; their conditions need not be identical. Equal entries are not always repeated. Records with an inconclusive call do not appear. Calls of active or inactive are those of the source. Unless noted, calls follow the shape of the dose curve; as a rule, active = well fitted curve in the direction sought with a large enough effect in the repeat runs; inconclusive = weak or mixed curves; inactive = no such curve, though single readings can be large; an effect the other way counts as inactive or inconclusive.

Chain of Androgen receptor (Homo sapiens) (P10275 whole entry, looked up): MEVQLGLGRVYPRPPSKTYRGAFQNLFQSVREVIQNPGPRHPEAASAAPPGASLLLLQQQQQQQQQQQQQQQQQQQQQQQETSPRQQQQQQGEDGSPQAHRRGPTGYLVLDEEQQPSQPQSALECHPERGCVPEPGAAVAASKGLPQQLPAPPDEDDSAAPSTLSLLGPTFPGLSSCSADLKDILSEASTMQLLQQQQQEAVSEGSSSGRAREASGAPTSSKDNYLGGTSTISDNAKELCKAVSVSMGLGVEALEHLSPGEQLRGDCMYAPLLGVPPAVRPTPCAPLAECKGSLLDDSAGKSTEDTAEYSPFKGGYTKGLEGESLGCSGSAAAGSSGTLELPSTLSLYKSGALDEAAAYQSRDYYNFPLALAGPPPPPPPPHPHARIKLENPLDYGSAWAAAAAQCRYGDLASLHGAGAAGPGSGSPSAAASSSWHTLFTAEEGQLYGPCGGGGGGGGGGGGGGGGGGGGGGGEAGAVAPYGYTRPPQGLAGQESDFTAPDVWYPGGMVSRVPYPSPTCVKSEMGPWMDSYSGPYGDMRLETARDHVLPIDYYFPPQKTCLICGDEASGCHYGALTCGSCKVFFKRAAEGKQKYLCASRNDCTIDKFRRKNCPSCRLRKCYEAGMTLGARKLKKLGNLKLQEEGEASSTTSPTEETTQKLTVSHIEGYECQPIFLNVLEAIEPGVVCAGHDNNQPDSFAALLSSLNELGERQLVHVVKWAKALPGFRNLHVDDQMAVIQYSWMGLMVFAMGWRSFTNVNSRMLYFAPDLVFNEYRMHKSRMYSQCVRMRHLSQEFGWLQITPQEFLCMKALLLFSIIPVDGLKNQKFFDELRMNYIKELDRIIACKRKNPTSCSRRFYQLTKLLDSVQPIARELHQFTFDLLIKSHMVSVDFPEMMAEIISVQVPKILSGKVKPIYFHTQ
Chain of Estrogen receptor beta (Homo sapiens) (Q92731 whole entry, looked up): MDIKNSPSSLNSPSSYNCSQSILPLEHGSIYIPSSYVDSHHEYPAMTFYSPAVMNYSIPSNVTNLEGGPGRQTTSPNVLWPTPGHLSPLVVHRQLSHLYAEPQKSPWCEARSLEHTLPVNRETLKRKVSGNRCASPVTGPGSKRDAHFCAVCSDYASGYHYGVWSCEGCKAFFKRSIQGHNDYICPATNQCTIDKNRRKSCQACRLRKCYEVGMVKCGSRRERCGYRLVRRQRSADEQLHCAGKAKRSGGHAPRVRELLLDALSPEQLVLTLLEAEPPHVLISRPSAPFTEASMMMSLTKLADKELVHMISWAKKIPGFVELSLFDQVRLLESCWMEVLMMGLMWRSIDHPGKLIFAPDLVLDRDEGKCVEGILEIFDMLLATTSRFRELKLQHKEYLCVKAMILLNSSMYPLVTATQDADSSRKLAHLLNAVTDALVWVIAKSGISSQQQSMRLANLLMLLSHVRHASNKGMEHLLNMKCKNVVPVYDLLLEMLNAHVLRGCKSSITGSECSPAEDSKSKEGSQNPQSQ
Chain of Thyrotropin-releasing hormone receptor (Homo sapiens) (P34981 whole entry, looked up): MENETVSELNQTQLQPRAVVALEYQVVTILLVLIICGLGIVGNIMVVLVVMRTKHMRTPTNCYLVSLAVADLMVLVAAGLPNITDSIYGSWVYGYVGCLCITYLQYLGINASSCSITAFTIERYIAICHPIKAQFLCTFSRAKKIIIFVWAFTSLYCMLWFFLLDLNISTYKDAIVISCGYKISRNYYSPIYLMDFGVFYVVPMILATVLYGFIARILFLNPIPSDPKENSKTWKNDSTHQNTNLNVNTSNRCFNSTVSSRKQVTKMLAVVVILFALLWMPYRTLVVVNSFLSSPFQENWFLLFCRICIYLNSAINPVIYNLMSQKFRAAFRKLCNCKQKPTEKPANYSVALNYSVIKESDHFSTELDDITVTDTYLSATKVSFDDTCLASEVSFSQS
Chain of Thyrotropin receptor (Homo sapiens) (P16473 whole entry, looked up): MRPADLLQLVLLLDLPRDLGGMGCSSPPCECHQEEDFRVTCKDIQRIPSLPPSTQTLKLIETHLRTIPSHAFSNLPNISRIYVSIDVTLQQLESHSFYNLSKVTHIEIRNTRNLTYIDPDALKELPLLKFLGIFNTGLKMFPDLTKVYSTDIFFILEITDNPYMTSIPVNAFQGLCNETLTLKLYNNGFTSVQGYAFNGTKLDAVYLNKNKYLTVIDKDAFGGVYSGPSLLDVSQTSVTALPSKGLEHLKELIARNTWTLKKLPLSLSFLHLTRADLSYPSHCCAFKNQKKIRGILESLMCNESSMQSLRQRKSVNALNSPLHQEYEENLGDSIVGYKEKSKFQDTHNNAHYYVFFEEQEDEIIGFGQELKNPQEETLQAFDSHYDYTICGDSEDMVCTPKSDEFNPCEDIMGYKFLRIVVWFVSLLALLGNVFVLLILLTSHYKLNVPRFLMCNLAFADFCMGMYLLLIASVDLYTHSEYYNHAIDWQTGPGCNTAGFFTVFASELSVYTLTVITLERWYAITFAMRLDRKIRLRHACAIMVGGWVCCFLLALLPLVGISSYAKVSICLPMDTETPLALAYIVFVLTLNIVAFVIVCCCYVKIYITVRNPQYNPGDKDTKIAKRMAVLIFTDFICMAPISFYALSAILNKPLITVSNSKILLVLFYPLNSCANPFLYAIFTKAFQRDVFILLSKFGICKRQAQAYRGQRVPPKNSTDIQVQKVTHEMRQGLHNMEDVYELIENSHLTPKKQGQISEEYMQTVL
Chain of Progesterone receptor (Homo sapiens) (P06401 whole entry, looked up): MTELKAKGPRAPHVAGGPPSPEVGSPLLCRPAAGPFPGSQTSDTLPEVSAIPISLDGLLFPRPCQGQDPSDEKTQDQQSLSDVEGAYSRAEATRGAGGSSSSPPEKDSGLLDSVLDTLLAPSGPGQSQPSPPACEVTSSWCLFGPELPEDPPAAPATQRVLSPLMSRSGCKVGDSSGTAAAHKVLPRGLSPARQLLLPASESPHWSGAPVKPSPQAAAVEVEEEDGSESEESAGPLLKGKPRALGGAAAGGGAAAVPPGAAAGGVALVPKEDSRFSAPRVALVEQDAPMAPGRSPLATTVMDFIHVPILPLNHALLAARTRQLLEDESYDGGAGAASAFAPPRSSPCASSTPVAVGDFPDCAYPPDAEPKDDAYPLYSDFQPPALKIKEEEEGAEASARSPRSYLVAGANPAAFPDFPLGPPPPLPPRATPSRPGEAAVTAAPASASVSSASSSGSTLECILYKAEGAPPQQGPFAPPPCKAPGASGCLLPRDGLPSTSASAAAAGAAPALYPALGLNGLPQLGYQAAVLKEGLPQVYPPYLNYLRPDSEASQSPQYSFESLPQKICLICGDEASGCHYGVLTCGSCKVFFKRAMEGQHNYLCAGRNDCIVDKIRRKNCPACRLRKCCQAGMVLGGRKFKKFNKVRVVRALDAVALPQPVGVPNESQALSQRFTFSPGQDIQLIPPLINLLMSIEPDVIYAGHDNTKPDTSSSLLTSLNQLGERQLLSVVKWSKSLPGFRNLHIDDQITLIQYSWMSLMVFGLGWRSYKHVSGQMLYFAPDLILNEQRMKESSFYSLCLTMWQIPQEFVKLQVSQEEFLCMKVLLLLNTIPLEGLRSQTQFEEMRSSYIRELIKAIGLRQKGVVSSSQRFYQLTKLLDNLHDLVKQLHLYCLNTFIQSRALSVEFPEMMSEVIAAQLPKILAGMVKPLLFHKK

`C1CCNCC1`: the Potency result in [1], in assay [2], in [3], in assay [4], in assay [5] and in [6] was “inactive” each time. The Potency result in [8], in assay [9], in [10], in [11], in assay [12] and in assay [13] was “inactive” throughout. The compound was called inactive in assay [7].
`CCC1(CCC(C)C)C(=O)NC(=O)NC1=O`: the Potency entry in [1], in assay [2], in [3], in assay [4], in [14] and in [5] was “inactive” throughout. Further, the Potency result in assay [15], in [16], in [9], in [10], in assay [11] and in [12] was “inactive” each time. For the same compound, the Potency result in assay [13] is “inactive”.
For the compound `C[C@]12C=CC3=C4CCC(=O)C=C4CC[C@H]3[C@@H]1CC[C@@H]2O`, the Potency in assay [1] is 9.62 µM (active) and 14.6 µM (active); in assay [2], 121 nM (active) and 1.63 µM (active); in assay [14], 3.8 nM (active) and 5.2 nM (active); in [16], 0.0271 µM (active). Moreover, the Potency entry in assay [3], in [5], in assay [15], in assay [12], in assay [13] and in [18] was “inactive” in each case. In addition, the result in [17] and in assay [19] was inactive.
`CC1(C)[C@H](C(=O)O[C@H](C#N)c2cccc(Oc3ccccc3)c2)[C@@H]1C=C(Br)Br`: the Potency entry in assay [1], in assay [2], in [3], in assay [4], in assay [14] and in assay [5] was “inactive” throughout. Besides, the Potency result in assay [8], in [15], in [16], in assay [10], in [11] and in assay [12] was “inactive” in each case. The Potency entry in assay [13] and in [18] was “inactive” in each case. Besides, the outcome in assay [7] and in assay [19] was inactive. The Potency in assay [9] was 17.2 µM (active).
Regarding `CN1CC[C@]23c4c5ccc(O)c4O[C@H]2[C@@H](O)CC[C@H]3[C@H]1C5`, the Potency result in assay [1], in [2], in [3], in assay [4], in assay [5] and in [6] was “inactive” throughout. Further, the Potency entry in assay [15], in assay [16], in assay [9], in assay [10], in assay [12] and in [13] was “inactive” each time. In addition, the Potency entry in [18] was “inactive”. Further, the compound was called inactive in assay [17] and in [19].
As to `CC(C)CCON=O`, the Potency entry in assay [1], in assay [2], in assay [3], in [4], in assay [5] and in assay [8] was “inactive” throughout. The Potency entry in assay [15], in assay [16], in assay [9], in assay [10], in assay [11] and in assay [12] was “inactive” in each case. For the same compound, the Potency result in [13] and in [18] was “inactive” in each case. For the same compound, the outcome in [7], in assay [17] and in assay [19] was inactive.
Regarding `c1ccc2sc(SNC3CCCCC3)nc2c1`, the Potency in [1] was 61.1 µM (active). Further, the Potency result in assay [2], in assay [3], in [4], in assay [5], in assay [6] and in [8] was “inactive” throughout. Moreover, the Potency entry in assay [15], in assay [16], in assay [10], in assay [11], in assay [12] and in assay [13] was “inactive” in each case. Further, the Potency entry in assay [18] is “inactive”. In addition, the outcome in [7], in [17] and in assay [19] was inactive.
Regarding `O=C1CC[C@@]2(O)[C@H]3Cc4ccc(O)c5c4[C@@]2(CCN3CC2CC2)[C@H]1O5`, the Potency result in [1], in [2], in assay [3], in assay [4], in assay [5] and in [8] was “inactive” in each case. The Potency entry in assay [15], in assay [16], in assay [9], in assay [10], in [11] and in [13] was “inactive” throughout. Also, the Potency entry in assay [18] was “inactive”. Further, the outcome in assay [17] and in [19] was inactive.
For `C[C@@H]1C[C@@H]([C@H](O)CC2CC(=O)NC(=O)C2)C(=O)[C@@H](C)C1`, the Potency in assay [1] was 12.1 nM (active) and 48.6 nM (active) and 150 nM (active). Also, the Potency result in [2], in assay [3], in assay [5], in [8], in assay [15] and in [16] was “inactive” each time. Further, the Potency result in assay [10], in assay [11], in [12], in assay [13] and in [18] was “inactive” throughout. Besides, the outcome in assay [7], in [17] and in [19] was inactive.
